Test results as given in PubChem BioAssay (Tox21).
Records with an inconclusive call do not appear. Entries that show only a call come without a potency. A number with no mark means an inactive call. Calls of active or inactive are those of the source. Calls follow the shape of the full dose curve.

These compounds were tested against Retinoic acid receptor RXR-alpha (Homo sapiens) (UniProt P19793) (assay: qHTS assay to identify small molecule agonists of the RXR signaling pathway (AID 1159527; also: nearly all actives have a fitted effect of over 35% in size)). Settings: HEK293T RXRa-UAS-bla, beta-lactamase ratio, 16 h; series mostly up to 76.8 µM.
Chain of Retinoic acid receptor RXR-alpha (Homo sapiens) (P19793 whole entry, looked up): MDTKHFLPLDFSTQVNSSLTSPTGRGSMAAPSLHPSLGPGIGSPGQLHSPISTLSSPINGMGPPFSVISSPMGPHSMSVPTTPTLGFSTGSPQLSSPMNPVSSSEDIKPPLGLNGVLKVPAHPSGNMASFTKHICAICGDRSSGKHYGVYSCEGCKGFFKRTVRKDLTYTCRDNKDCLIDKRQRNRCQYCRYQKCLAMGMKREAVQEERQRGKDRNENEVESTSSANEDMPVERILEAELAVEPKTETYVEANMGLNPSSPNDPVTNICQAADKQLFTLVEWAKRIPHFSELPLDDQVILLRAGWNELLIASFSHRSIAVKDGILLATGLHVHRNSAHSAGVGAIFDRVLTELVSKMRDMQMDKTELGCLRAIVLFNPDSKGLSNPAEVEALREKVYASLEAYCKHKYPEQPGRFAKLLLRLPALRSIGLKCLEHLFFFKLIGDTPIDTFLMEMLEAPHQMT
Excerpt: U.S. Tox21 Program National Center for Advancing Translational Sciences [NCATS] NIH Chemical Genomics Center [NCGC] U.S. Environmental Protection Agency [EPA] National Institutes of Environmental Health Sciences [NIEHS] National Toxicology Program [NTP] U.S. Food and Drug Administration [FDA] Tox21 Assay Overview: The Retinoid X receptor (RXR), a nuclear hormone receptor expressed in liver, spleen, placenta, epidermis, central nervous system. These receptors are able to form homo and heterodimers with other nuclear receptors and due to this heterodimerizing ability, RXR functions as master regulators producing diverse physiological effects. Three subtypes of RXR exist; alpha, beta and gamma. Retinoid X receptor alpha (RXR-alpha) has potential roles in metabolic signaling pathways, skin alopecia, dermal cysts, cardiac development, insulin sensitization etc. Therefore screening environmental chemicals on RXR-alpha signaling can be used for the studies focused on such therapeutic applications. For quantification of RXR-alpha ligands signaling, GeneBLAzer RXR alpha-UAS-bla HEK 293T (Life Technologies, Carlsbad, CA) cells containing a beta-lactamase reporter-gene under control of Retinoid X receptor-alpha response element were used to screen Tox21 10K library.
Tox21 Assay Protocol Summary: RXR-alpha HEK 293T cells were dispensed at 2,000 cells/6 uL of assay medium containing 2% charcoal-stripped FBS using a Multidrop Combi (ThermoFisher Scientific, Waltham, MA) dispenser. The assay was performed in black wall/clear-bottom 1536-well plates (Greiner Bio-One North America Inc. Monroe, NC). 9-cis retinoic acid was used as a positive control in the agonist mode screen. After the assay plates were incubated at 37 C and 5% CO2 for 5 hr, 23 nL of compounds dissolved in DMSO, positive controls or DMSO only were transferred to the assay plate by a Pintool station (Kalypsys, San Diego, CA). The assay plates were incubated at 37 C and 5% CO2 for 16 hr. One uL of LiveBLAzer B/G FRET substrate (Life Technologies) was added using a Flying Reagent Dispenser (Aurora Discovery, San Diego, CA) and the plates were incubated at room temperature for 2 hr. Fluorescence intensity (405 nm excitation, 460/530 nm emission) was measured using an Envision plate reader (PerkinElmer, Shelton, CT).

Row | SMILES | Potency | activation
1 | O=C1C(CCS(=O)c2ccccc2)C(=O)N(c2ccccc2)N1c1ccccc1 (stereo not given) | inactive | 
2 | Cc1ccccc1C(=O)O | inactive | 
3 | CCCCCCCCCCCl | inactive | 
4 | CC(C)c1cccc(O)c1 | inactive | 
5 | O=C(O)c1ccccc1-c1ccc(C(F)(F)F)cc1 | inactive | 
6 | N[C@@H](CS)C(=O)O | inactive | 
7 | Cc1ccccc1Br | inactive | 
8 | CC(C)CCCC(C)NCCC(C)C (stereo not given) | inactive | 
9 | CC(C)c1cccc(C(C)C)c1N | inactive | 
10 | O=C(O)/C=C/c1ccc(Cn2ccnc2)cc1 | inactive | 
11 | Nc1ncnc2c1ncn2Cc1c(F)cccc1Cl | inactive | 
12 | C=C(C)[C@H]1CC=C(C)CC1 | inactive | 
13 | Cc1ccc(Nc2ccc(O)c3c2C(=O)c2ccccc2C3=O)cc1 | inactive | 
14 | COCc1ccc(COC)cc1 | inactive | 
15 | CCCC(=O)O[C@]1(C(=O)CCl)[C@@H](C)C[C@H]2[C@@H]3CCC4=CC(=O)C=C[C@]4(C)[C@@]3(F)C(=O)C[C@@]21C | inactive | 
16 | OCCN1C[C@H](O)[C@@H](O)[C@H](O)[C@H]1CO | inactive | 
17 | Oc1cc(O)c2c(c1)O[C@H](c1ccc(O)c(O)c1)[C@H](O)C2 | inactive | 
18 | Nc1nc(F)nc2c1ncn2[C@@H]1O[C@H](CO)[C@@H](O)[C@@H]1O | inactive | 
19 | C=CCSCC1Nc2cc(Cl)c(S(N)(=O)=O)cc2S(=O)(=O)N1 (stereo not given) | inactive | 
20 | C1C2OC2C2C1C1CC2C2OC12 (stereo not given) | inactive | 

Row | SMILES | Potency | activation
21 | COc1nc(C)nc(N)n1 | inactive | 
22 | Cc1c(C)n(CCN(C)C)c2ccc(C(=O)OCCN(C)C)cc12 | inactive | 
23 | C=CC(=O)N1CCOCC1 | inactive | 
24 | c1ccc(CCCc2ccccn2)cc1 | inactive | 
25 | C=C[Si](OC)(OC)OC | inactive | 
26 | NCC[C@H](O)C(=O)N[C@@H]1C[C@H](N)[C@@H](O[C@H]2O[C@H](CN)[C@@H](O)[C@H](O)[C@H]2O)[C@H](O)[C@H]1O[C@H]1O[C@H](CO)[C@@H](O)[C@H](N)[C@H]1O |  | 7.2% [at 0.29 µM]
27 | CCN(CC)S(=O)(=O)c1ccc(C(=O)O)cc1 | inactive | 
28 | CC(=O)c1ccc(C)cc1 | inactive | 
29 | CC(C)=CCC/C(C)=C/C(=O)O | inactive | 
30 | CCn1c(=O)c2c(nc(/C=C/c3ccc(OC)c(OC)c3)n2C)n(CC)c1=O | inactive | 
31 | N#CC1(O)CCCCC1 | inactive | 
32 | Nc1nc2c(ncn2CCC(CO)CO)c(=O)[nH]1 | inactive | 
33 | COC(=O)CCCCCCCCC(=O)OC | inactive | 
34 | N#CCc1ccccc1[N+](=O)[O-] | inactive | 
35 | CCCc1ccc(N)cc1 | inactive | 
36 | NS(=O)(=O)c1cc(C2(O)NC(=O)c3ccccc32)ccc1Cl (stereo not given) | inactive | 
37 | Cc1nccn1CC1CCc2c(c3ccccc3n2C)C1=O (stereo not given) | inactive | 
38 | CN(C)CCOC(c1ccc(Cl)cc1)c1ccccn1 (stereo not given) | inactive | 
39 | CCCCc1ccc2cccc(S(=O)(=O)O)c2c1 | inactive | 
40 | CCCc1ccccc1O | inactive | 
